Compound activity: PubChem, National Center for Advancing Translational Sciences (NCATS)
Sm TGR inh = qHTS Assay for the Inhibitors of Schistosoma Mansoni Peroxiredoxins; purified TGR, DTNB reduction, TNB absorbance 405 nm; Potency, µM (highest dose often 114 µM), actives largely listed as inhibitors; Schistosoma mansoni thioredoxin glutathione reductase (TGR), Q962Y6; 3% of 360,000 active; active = well fitted inhibition curve with a large enough effect; inconclusive = small, poorly fitted or top-dose-only effect; inactive = no such curve, though single readings can be large or run the other way; also: nearly all actives have a fitted effect of over 60% in size
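First, TGR (20 nM dispensed) and NADPH were mixed with compound. Second, a 15 min room-temperature incubation followed. Third, further NADPH and then DTNB were added to start the reaction. Finally, TNB absorbance was monitored kinetically.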
SARS PLP yeast = qHTS of Yeast-based Assay for SARS-CoV PLP | 0.19% of 330,000 active | S. cerevisiae expressing SARS-CoV PLpro, growth rescue | Potency, µM (series often up to 32.9 µM), hits mostly activators; calls by dose curve; also: nearly all actives have a fitted effect of over 55% in size
Numbers stand for hits; - = inactive; ? = inconclusive; . = no result given. This is a sample that favours compounds with a hit; in the whole collection about 3% have one here.

SMILES | Sm TGR inh | SARS PLP yeast
Cc1cccc(C(C)C)c1NC(=O)c1ccc2c(c1)CCCN2S(C)(=O)=O | - | .
O=C1NC(=O)C(=Cc2ccc(SC3CCCCC3)o2)C(=O)N1 | 40µM | -
CCCOc1ccc(C2C3=C(CCCC3=O)N(CC(=O)O)C3=C2C(=O)CCC3)cc1OCC | - | -
Cc1cc(CNC(=S)Nc2cccc(Cl)c2Cl)nn1C | 13µM | -
O=C1ON=C(c2ccccc2)/C1=C/c1ccc(OS(=O)(=O)c2ccccc2)cc1 | 8.9µM | -
Cc1ccc(/C=C/C(=O)OCC(=O)NC(C)c2ccccc2)o1 (centres undefined) | 35µM | -
CCCCN(C)C(=O)c1ccc(CS(=O)(=O)c2ccccc2C)o1 | 25µM | -
O=C1c2ccccc2C(=O)C12Cc1ccccc1N1CCN(c3ccccc3)CC12 (centres undefined) | - | -
O=C1NC(=O)N(Cc2cccs2)C(=O)/C1=C/c1ccc(N2CCOCC2)cc1 | ? | -
C/C(=N\Nc1ccc(S(N)(=O)=O)cc1[N+](=O)[O-])c1ccco1 | 40µM | -
CO[C@@]1(NC(=O)CSCC#N)C(=O)N2C(C(=O)O)=C(CSc3nnnn3C)CS[C@@H]21 | - | -
O=C1C(Cl)=C(Nc2ccccc2O)C(=O)N1CCc1ccccc1 | 28.2µM | -
COc1ccc(C(=O)NCCc2csc(-c3ccc(Cl)cc3)n2)c(OC)c1 | - | .
S=C(NCc1cccnc1)Nc1cc(Cl)cc(Cl)c1 | 28µM | -
CC(C)c1nn2c(=O)cc(COC(=O)CNC(=O)c3ccccc3Cl)nc2s1 | - | .
CCOC(=O)c1sc(S(C)(=O)=O)c2c1CCc1conc1-2 | 12.6µM | -
COC(=O)c1sc(S(=O)(=O)N2CCCCC2)c(C(=O)OC)c1C | - | -
CCOC(=O)c1ccc(N2C(=O)c3[nH]nc(-c4ccccc4)c3C2c2cccs2)cc1 (centres undefined) | - | .
COCc1cc(=O)[nH]c(SCCS(=O)(=O)c2ccc(C)cc2)n1 | - | -
Oc1ccc(/C=N\Nc2cc(N3CCOCC3)nc(N3CCOCC3)n2)c(O)c1 | - | -
COc1ccc(-c2nc(SCC(=O)Nc3c(C)cc(C)cc3C)n[nH]2)cc1 | - | .
COc1ccc(CCNC(=O)CCn2c(=O)c3ccccc3n(Cc3cc(C)ccc3C)c2=O)cc1OC | - | .
COc1cccc(N2CCN(S(=O)(=O)c3ccc4[nH]c5c(c4c3)CCCC5)CC2)c1 | - | .
COC(=O)c1ccc(NC(=O)C(=O)NCCc2csc3nc(-c4ccccc4F)nn23)cc1 | - | .
COc1ccc(OCC(=O)N/N=C/C(C)=C/c2ccco2)c(Br)c1 | 40µM | -
SMILES | Sm TGR inh | SARS PLP yeast
O=C(NCc1ccco1)C(c1cccs1)N(C(=O)C1COc2ccccc2O1)c1cccc(O)c1 (centres undefined) | 35µM | -
COc1ccc2c(c1)CC/C(=C\C=C\c1ccccc1OC)C2=O | 28.2µM | -
CSc1ncc(Cl)c(C(=O)Nc2nnc(SC/C=C/c3ccccc3)s2)n1 | - | -
O=C1NC(c2cccc(Br)c2)=N/C1=C\c1ccco1 | 79µM | -
CC(C)=C1C2C=CC1C1C(=O)N(c3ccc4c(c3)OCO4)C(=O)C21 (centres undefined) | 20µM | -
O=C(N/N=C/C=C\c1ccco1)c1ccccn1 | 10µM | -
O=C(Cn1nnc(-c2ccccc2)n1)c1ccccc1 | - | -
Cc1ccc(S(=O)(=O)NCc2ccc3[nH]c(C)cc3c2)cc1 | 11µM | -
O=C(OC(C(=O)NCc1cccs1)c1ccccc1Cl)c1ccco1 (centres undefined) | 45µM | -
CC(=O)Nc1ccc(S(=O)(=O)NCc2ccc3[nH]c(C)cc3c2)cc1 | ? | -
CSc1ccc(CCNC(=O)c2ccc(CS(=O)(=O)c3ccc(Br)cc3)o2)cc1 | - | .
Cc1cc(C)c(NC(=O)c2cc(S(=O)(=O)N3CCC4(CC3)OCCO4)ccc2F)c(C)c1 | - | .
O=C(/C=C/c1ccc2c(c1)OCO2)NCCCN1CCOCC1 | - | -
CCOC(=O)C1CCCN(c2nc3c(S(=O)(=O)c4ccc(CC)cc4)nnn3c3ccsc23)C1 (centres undefined) | - | .
Cc1cc(C)c2[nH]c(=O)c(C(c3nnnn3C(C)(C)C)N(Cc3ccco3)CC3CCCO3)cc2c1 (centres undefined) | 44.7µM | -
Cc1ccc(NP(=O)(c2ccccc2)c2nc3ccccc3s2)cc1 (centres undefined) | 16µM | -
O=c1cc(O)n(-c2ccccc2)c(=S)[nH]1 | 2µM | -
CCCN1C(=O)SC(CC(=O)Nc2ccc(C)cc2)C1=O (centres undefined) | - | 11µM
Cc1ccc(OC(=O)CCS(=O)(=O)c2ccc(C)cc2)cc1 | - | -
O=C(CSc1nnc2scc(-c3ccc(Cl)cc3)n12)Nc1ccccc1F | - | .
COc1ccc(C(=O)/C=C/C(=O)N(Cc2ccccc2)C(C(=O)NC2CCCCC2)c2ccncc2)c(O)c1 (centres undefined) | - | -
CCCCOC(=O)c1ccc(NC(=O)c2cc(-c3ccccc3)on2)cc1 | - | .
COc1ccc(CCNC(=O)c2ccc(S(=O)(=O)N(C)c3ccccc3)cc2)cc1OC | - | -
Cc1ccccc1CN1C[C@@H]2C[C@@H](c3cnc(N4CCOCC4)s3)N3CCC[C@@]23C1=O | 15.8µM | -
O=C(Nc1ccc(C(=O)N2CCN(c3ccccc3F)CC2)cc1)c1nsc2ccccc12 | - | .
SMILES | Sm TGR inh | SARS PLP yeast
CCOc1ccc(C(C)=O)cc1COC(=O)C(C)N=C1NS(=O)(=O)c2ccccc21 (centres undefined) | 20µM | -
COc1cc(NC(=O)CC2C(=O)OCCN2Cc2ccccc2)cc(OC)c1 (centres undefined) | - | .
CCS(=O)(=O)N1CCc2cc(C(=O)Nc3cc(OC)c(Cl)cc3OC)ccc21 | - | .
CN(Cc1ccccc1)C(=O)C1CCC(CNS(=O)(=O)c2ccc3c(c2)CCCC(=O)N3)CC1 (centres undefined) | - | .
CCOC(=O)N1CCc2c(sc3c2C(=O)NC(c2cc(OC)c(OC)c(OC)c2)N3)C1 (centres undefined) | - | .
CCn1c(=NC(=O)c2ccc(S(=O)(=O)N3CCCCC3)cc2)sc2cccc(OC)c21 | - | .
O=C(N/N=C/C(Cl)=C/c1ccccc1)c1ccccn1 | . | -
CCCc1nn2c(=O)cc(COC(=O)c3ccccc3NC(=O)C3CCCCC3)nc2s1 | - | .
CCCOc1ccc(N2C(=O)CC(N3CCN(c4nc5ccccc5s4)CC3)C2=O)cc1 (centres undefined) | 40µM | -
COc1ccc(N=Cc2sc(O)c3ccccc23)cc1 | - | -
CC(NS(=O)(=O)c1ccc2c(c1)CCN2C(=O)CCCC(=O)O)c1ccccc1 (centres undefined) | - | .
C/C(=N/NC(=O)CN1CCN(S(=O)(=O)c2ccc(C)cc2)CC1)c1cccc(O)c1 | - | -
Cc1cccc(N2CCN(C(=O)CCc3c(C)nc4ncnn4c3C)CC2)c1C | - | .
O=[N+]([O-])c1c(NCCO)cc(N2CCCCC2)c2nonc12 | - | -
CCOc1ccccc1C(=O)NCc1ccc2c(c1)CCN2C(=O)c1ccccc1 | - | .
CCOC(=O)c1cccc(NC(=O)CC2C(=O)N(c3ccc(OC)cc3)C(=O)N2C2CCCC2)c1 (centres undefined) | - | .
O=C(OCc1cc2ccccc2[nH]c1=O)c1ccco1 | - | -
CC(C)(C)C(=O)C(Cl)C(=O)Nc1ccccc1 (centres undefined) | 22.4µM | -
CCN(CC)CCCNC(=O)CN1C(=O)CCn2nc(-c3cn(C)c4ccccc34)cc21 | - | .
Cc1ccc(C(=O)NC(=S)NCc2cccnc2)c(C)c1 | 45µM | -
CCOc1ccc(-c2cc3c(=O)n(CC(=O)NCc4ccccc4)ccn3n2)cc1 | - | .
COCCn1c(-c2cccs2)csc1=Nc1cccnc1 | - | -
Cc1ccc(S(=O)(=O)c2nc(-c3ccccc3F)oc2N2CC(C)OC(C)C2)cc1 (centres undefined) | 20µM | -
O=C1ON=C(c2ccccc2)/C1=C/c1cccnc1 | - | -
